Experimental data taken from publication PMC7862700, “An all-to-all approach to the identification of sequence-specific readers for epigenetic DNA modifications on cytosine”.

Columns and labels:
Test in all cases: DAPPL (digital affinity profiling via proximity ligation, sequencing); 10 mM Tris-HCl pH 7.5, 50 mM NaCl, 1 mM DTT, 4% glycerol, room temperature, 30 min; GST-TFs on glutathione beads, 16-mer random dsDNA library, 0.1% formaldehyde crosslink after washing; high values mean tight binding
Settings in all cases: protein: recombinant; tags: N-terminal GST; dsDNA, one strand shown
[1] = target: T1, ERF (Homo sapiens, UniProt P50548 1-548)
T1 sequence: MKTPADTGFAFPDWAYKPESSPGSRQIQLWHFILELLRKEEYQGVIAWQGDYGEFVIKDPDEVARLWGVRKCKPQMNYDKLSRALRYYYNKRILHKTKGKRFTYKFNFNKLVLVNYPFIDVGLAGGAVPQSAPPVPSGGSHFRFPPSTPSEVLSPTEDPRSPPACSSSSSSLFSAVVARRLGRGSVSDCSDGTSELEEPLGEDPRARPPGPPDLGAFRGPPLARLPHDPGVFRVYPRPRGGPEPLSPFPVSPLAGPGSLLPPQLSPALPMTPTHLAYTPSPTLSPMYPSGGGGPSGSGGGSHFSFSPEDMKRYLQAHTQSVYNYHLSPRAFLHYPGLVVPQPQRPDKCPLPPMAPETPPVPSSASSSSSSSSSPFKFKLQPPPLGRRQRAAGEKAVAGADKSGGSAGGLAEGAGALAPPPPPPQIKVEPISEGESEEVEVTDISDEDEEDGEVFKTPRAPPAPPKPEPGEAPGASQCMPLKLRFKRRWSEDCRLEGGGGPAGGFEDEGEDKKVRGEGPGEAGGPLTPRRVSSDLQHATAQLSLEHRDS
In short: (§1)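 Yeast served to express human transcription factors as GST fusions, which were then captured on glutathione beads and labelled with DNA barcodes. Pooled with a tag-only sample, they were incubated with 200 nmole of a 16-mer random double-stranded DNA library for 30 min at room temperature in Tris/NaCl/DTT/glycerol buffer, washed, crosslinked with 0.1% formaldehyde, ligated by proximity, amplified by PCR and sequenced. Dividing each hexamer's read frequency for a factor by its frequency for the tag-only sample gives the binding signal.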

[2] = target: T2, ETV3L (Homo sapiens, UniProt Q6ZN32 1-361)
T2 sequence: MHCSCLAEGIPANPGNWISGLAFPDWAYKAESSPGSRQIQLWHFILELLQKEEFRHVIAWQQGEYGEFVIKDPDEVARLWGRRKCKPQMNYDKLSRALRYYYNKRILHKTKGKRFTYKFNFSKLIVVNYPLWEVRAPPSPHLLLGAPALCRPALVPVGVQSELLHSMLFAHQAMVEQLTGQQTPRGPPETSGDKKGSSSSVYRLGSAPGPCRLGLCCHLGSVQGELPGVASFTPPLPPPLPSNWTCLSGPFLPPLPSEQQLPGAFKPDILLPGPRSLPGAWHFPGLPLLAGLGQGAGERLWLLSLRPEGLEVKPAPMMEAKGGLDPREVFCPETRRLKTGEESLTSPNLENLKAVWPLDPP
In short: as §1

[3] = target: T3, ETS2 (Homo sapiens, UniProt P15036 1-469)
T3 sequence: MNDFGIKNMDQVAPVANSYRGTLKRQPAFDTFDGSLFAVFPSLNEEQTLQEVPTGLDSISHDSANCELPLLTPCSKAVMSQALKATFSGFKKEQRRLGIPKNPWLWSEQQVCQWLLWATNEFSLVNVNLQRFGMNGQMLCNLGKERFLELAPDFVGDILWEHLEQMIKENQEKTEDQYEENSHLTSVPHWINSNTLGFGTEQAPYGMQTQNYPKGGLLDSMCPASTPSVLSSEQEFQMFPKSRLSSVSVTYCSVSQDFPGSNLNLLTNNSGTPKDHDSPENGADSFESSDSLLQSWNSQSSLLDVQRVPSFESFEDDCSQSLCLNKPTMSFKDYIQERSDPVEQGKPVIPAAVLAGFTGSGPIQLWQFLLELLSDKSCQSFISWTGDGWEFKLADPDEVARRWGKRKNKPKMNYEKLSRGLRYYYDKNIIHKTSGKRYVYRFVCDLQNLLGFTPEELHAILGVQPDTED
In short: as §1

[4] = target: T4, SPDEF (Homo sapiens, UniProt O95238 1-335)
T4 sequence: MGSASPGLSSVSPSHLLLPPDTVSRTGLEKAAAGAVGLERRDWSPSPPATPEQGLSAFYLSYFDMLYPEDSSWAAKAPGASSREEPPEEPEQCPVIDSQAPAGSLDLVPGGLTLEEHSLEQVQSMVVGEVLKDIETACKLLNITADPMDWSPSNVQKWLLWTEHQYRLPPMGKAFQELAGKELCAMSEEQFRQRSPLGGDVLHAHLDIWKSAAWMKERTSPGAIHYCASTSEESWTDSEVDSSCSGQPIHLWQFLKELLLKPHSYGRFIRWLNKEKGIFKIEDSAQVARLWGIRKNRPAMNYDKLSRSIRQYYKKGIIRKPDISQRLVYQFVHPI
In short: as §1

[5] = target: T5, ETV7 (Homo sapiens, UniProt Q9Y603 1-341)
T5 sequence: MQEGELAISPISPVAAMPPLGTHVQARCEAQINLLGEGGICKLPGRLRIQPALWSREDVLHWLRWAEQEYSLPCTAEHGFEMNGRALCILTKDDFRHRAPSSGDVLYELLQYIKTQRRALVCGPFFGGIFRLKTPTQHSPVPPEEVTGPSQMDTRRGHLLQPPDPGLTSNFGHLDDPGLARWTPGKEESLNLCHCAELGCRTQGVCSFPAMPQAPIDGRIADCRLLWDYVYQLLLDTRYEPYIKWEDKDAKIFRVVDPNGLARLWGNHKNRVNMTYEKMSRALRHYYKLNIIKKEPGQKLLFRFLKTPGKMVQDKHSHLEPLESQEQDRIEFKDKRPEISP
In short: as §1

[6] = target: T6, ELF5 (Homo sapiens, UniProt Q9UKW6-2 1-255)
T6 sequence: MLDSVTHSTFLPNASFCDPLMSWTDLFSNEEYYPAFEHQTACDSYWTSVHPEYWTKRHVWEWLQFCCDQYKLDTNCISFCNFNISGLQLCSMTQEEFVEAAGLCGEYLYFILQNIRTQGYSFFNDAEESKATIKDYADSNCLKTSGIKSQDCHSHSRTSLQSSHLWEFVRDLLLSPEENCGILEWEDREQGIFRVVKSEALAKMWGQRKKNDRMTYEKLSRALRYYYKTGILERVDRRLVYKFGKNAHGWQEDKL
In short: as §1

[7] = target: T7, ETV3 (Homo sapiens, UniProt P41162-2 1-143)
T7 sequence: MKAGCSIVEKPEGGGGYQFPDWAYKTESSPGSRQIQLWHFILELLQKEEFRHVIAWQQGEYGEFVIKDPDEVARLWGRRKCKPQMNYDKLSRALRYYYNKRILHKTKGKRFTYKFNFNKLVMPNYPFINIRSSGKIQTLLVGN
In short: as §1

[8] = target: ETV6 (Homo sapiens, UniProt P41212 1-452)
Sequence of ETV6 (P41212 whole entry): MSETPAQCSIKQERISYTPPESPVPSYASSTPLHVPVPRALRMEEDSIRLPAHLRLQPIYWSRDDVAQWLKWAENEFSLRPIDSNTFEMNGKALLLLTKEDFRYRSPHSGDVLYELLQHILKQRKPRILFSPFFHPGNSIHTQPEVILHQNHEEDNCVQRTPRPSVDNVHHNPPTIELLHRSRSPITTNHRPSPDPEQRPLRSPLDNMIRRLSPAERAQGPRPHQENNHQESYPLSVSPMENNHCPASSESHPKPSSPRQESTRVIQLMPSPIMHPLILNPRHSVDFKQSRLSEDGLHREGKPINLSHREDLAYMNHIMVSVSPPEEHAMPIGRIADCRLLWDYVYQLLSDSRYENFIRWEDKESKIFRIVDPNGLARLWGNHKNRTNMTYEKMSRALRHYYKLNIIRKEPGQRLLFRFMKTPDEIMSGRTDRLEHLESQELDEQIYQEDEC
In short: as §1

Sequence | binding signal [1] | binding signal [2] | binding signal [3] | binding signal [4] | binding signal [5] | binding signal [6] | binding signal [7] | binding signal [8]
TGTTGC | 1.46 fold enrichment (6-mer frequency, TF over GST control) | 1.37 fold enrichment (6-mer frequency, TF over GST control) | 1.3 fold enrichment (6-mer frequency, TF over GST control) | 1.33 fold enrichment (6-mer frequency, TF over GST control) | 1.27 fold enrichment (6-mer frequency, TF over GST control) | 1.3 fold enrichment (6-mer frequency, TF over GST control) | 1.56 fold enrichment (6-mer frequency, TF over GST control) | 1.33 fold enrichment (6-mer frequency, TF over GST control)
TAATGC | 1.07 fold enrichment (6-mer frequency, TF over GST control) | 1.16 fold enrichment (6-mer frequency, TF over GST control) | 1.2 fold enrichment (6-mer frequency, TF over GST control) | 1.17 fold enrichment (6-mer frequency, TF over GST control) | 1.13 fold enrichment (6-mer frequency, TF over GST control) | 1.17 fold enrichment (6-mer frequency, TF over GST control) | 1.16 fold enrichment (6-mer frequency, TF over GST control) | 1.13 fold enrichment (6-mer frequency, TF over GST control)
CGTTCT | 1.46 fold enrichment (6-mer frequency, TF over GST control) | 1.51 fold enrichment (6-mer frequency, TF over GST control) | 1.37 fold enrichment (6-mer frequency, TF over GST control) | 1.44 fold enrichment (6-mer frequency, TF over GST control) | 1.56 fold enrichment (6-mer frequency, TF over GST control) | 1.44 fold enrichment (6-mer frequency, TF over GST control) | 1.37 fold enrichment (6-mer frequency, TF over GST control) | 1.47 fold enrichment (6-mer frequency, TF over GST control)
TAATTA | 1.24 fold enrichment (6-mer frequency, TF over GST control) | 1.23 fold enrichment (6-mer frequency, TF over GST control) | 1.34 fold enrichment (6-mer frequency, TF over GST control) | 1.24 fold enrichment (6-mer frequency, TF over GST control) | 1.35 fold enrichment (6-mer frequency, TF over GST control) | 1.2 fold enrichment (6-mer frequency, TF over GST control) | 1.19 fold enrichment (6-mer frequency, TF over GST control) | 1.36 fold enrichment (6-mer frequency, TF over GST control)
TATGAC | 1.39 fold enrichment (6-mer frequency, TF over GST control) | 1.36 fold enrichment (6-mer frequency, TF over GST control) | 1.31 fold enrichment (6-mer frequency, TF over GST control) | 1.33 fold enrichment (6-mer frequency, TF over GST control) | 1.29 fold enrichment (6-mer frequency, TF over GST control) | 1.29 fold enrichment (6-mer frequency, TF over GST control) | 1.2 fold enrichment (6-mer frequency, TF over GST control) | 1.25 fold enrichment (6-mer frequency, TF over GST control)
CGACAA | 1.18 fold enrichment (6-mer frequency, TF over GST control) | 1.24 fold enrichment (6-mer frequency, TF over GST control) | 1.16 fold enrichment (6-mer frequency, TF over GST control) | 1.27 fold enrichment (6-mer frequency, TF over GST control) | 1.12 fold enrichment (6-mer frequency, TF over GST control) | 1.14 fold enrichment (6-mer frequency, TF over GST control) | 1.15 fold enrichment (6-mer frequency, TF over GST control) | 1.31 fold enrichment (6-mer frequency, TF over GST control)
TGTTTC | 1.86 fold enrichment (6-mer frequency, TF over GST control) | 1.84 fold enrichment (6-mer frequency, TF over GST control) | 1.79 fold enrichment (6-mer frequency, TF over GST control) | 1.81 fold enrichment (6-mer frequency, TF over GST control) | 1.89 fold enrichment (6-mer frequency, TF over GST control) | 2.08 fold enrichment (6-mer frequency, TF over GST control) | 1.83 fold enrichment (6-mer frequency, TF over GST control) | 1.95 fold enrichment (6-mer frequency, TF over GST control)
CTCAAT | 1.22 fold enrichment (6-mer frequency, TF over GST control) | 1.36 fold enrichment (6-mer frequency, TF over GST control) | 1.21 fold enrichment (6-mer frequency, TF over GST control) | 1.21 fold enrichment (6-mer frequency, TF over GST control) | 1.16 fold enrichment (6-mer frequency, TF over GST control) | 1.27 fold enrichment (6-mer frequency, TF over GST control) | 1.2 fold enrichment (6-mer frequency, TF over GST control) | 1.23 fold enrichment (6-mer frequency, TF over GST control)
AATTTA | 1.27 fold enrichment (6-mer frequency, TF over GST control) | 1.25 fold enrichment (6-mer frequency, TF over GST control) | 1.18 fold enrichment (6-mer frequency, TF over GST control) | 1.12 fold enrichment (6-mer frequency, TF over GST control) | 1.28 fold enrichment (6-mer frequency, TF over GST control) | 1.26 fold enrichment (6-mer frequency, TF over GST control) | 1.22 fold enrichment (6-mer frequency, TF over GST control) | 1.33 fold enrichment (6-mer frequency, TF over GST control)
TCAATA | 1.24 fold enrichment (6-mer frequency, TF over GST control) | 1.24 fold enrichment (6-mer frequency, TF over GST control) | 1.15 fold enrichment (6-mer frequency, TF over GST control) | 1.17 fold enrichment (6-mer frequency, TF over GST control) | 1.26 fold enrichment (6-mer frequency, TF over GST control) | 1.08 fold enrichment (6-mer frequency, TF over GST control) | 1.23 fold enrichment (6-mer frequency, TF over GST control) | 1.14 fold enrichment (6-mer frequency, TF over GST control)
TCCCCT | 1.69 fold enrichment (6-mer frequency, TF over GST control) | 1.64 fold enrichment (6-mer frequency, TF over GST control) | 1.69 fold enrichment (6-mer frequency, TF over GST control) | 1.54 fold enrichment (6-mer frequency, TF over GST control) | 1.58 fold enrichment (6-mer frequency, TF over GST control) | 1.76 fold enrichment (6-mer frequency, TF over GST control) | 1.54 fold enrichment (6-mer frequency, TF over GST control) | 1.65 fold enrichment (6-mer frequency, TF over GST control)
AAACAA | 1.25 fold enrichment (6-mer frequency, TF over GST control) | 1.32 fold enrichment (6-mer frequency, TF over GST control) | 1.32 fold enrichment (6-mer frequency, TF over GST control) | 1.27 fold enrichment (6-mer frequency, TF over GST control) | 1.28 fold enrichment (6-mer frequency, TF over GST control) | 1.28 fold enrichment (6-mer frequency, TF over GST control) | 1.3 fold enrichment (6-mer frequency, TF over GST control) | 1.31 fold enrichment (6-mer frequency, TF over GST control)
TTATGA | 1.23 fold enrichment (6-mer frequency, TF over GST control) | 1.22 fold enrichment (6-mer frequency, TF over GST control) | 1.13 fold enrichment (6-mer frequency, TF over GST control) | 1.13 fold enrichment (6-mer frequency, TF over GST control) | 1.12 fold enrichment (6-mer frequency, TF over GST control) | 1.09 fold enrichment (6-mer frequency, TF over GST control) | 1.21 fold enrichment (6-mer frequency, TF over GST control) | 1.19 fold enrichment (6-mer frequency, TF over GST control)
CTACGG | 1.37 fold enrichment (6-mer frequency, TF over GST control) | 1.42 fold enrichment (6-mer frequency, TF over GST control) | 1.16 fold enrichment (6-mer frequency, TF over GST control) | 1.17 fold enrichment (6-mer frequency, TF over GST control) | 1.28 fold enrichment (6-mer frequency, TF over GST control) | 1.24 fold enrichment (6-mer frequency, TF over GST control) | 1.29 fold enrichment (6-mer frequency, TF over GST control) | 1.19 fold enrichment (6-mer frequency, TF over GST control)
CGATTG | 1.24 fold enrichment (6-mer frequency, TF over GST control) | 1.17 fold enrichment (6-mer frequency, TF over GST control) | 1.15 fold enrichment (6-mer frequency, TF over GST control) | 1.22 fold enrichment (6-mer frequency, TF over GST control) | 1.18 fold enrichment (6-mer frequency, TF over GST control) | 1.11 fold enrichment (6-mer frequency, TF over GST control) | 1.07 fold enrichment (6-mer frequency, TF over GST control) | 1.22 fold enrichment (6-mer frequency, TF over GST control)
